# This is a sample that favours compounds with a hit; in the whole collection about 3.2% have one here.
# TMEM16A act = TMEM16A chloride channel activators or potentiators, primary screen, cell-based, HTS. AID 623877, 2012. B-score at 10 µM. 0.3% of 340,000 active. HEK293 TMEM16A/YFP-H148Q/I152L, iodide quench fluorescence; active compounds read low;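 active = fluorescence-ratio B-score plate-corrected deviation score at least 3 library SD below zero, with starting fluorescence score within 5 deviations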;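 note: channel opened by trigger with iodide after compound preincubation; score built on the fluorescence ratio of max minus min over baseline; more negative score means more quench and so TMEM16A activation or potentiation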
# CHT inh = inhibitors of human choline transporter CHT; High affinity choline transporter 1 (Homo sapiens), Q9GZV3; CHT-expressing cells, membrane potential dye, choline response; active compounds read low; B-score at 10 µM; 0.86% of 310,000 active; AID 488975, 2010;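 active = B-score over 3 SD under the library average, and starting fluorescence ratio not unusually high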;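 note: choline stimulus applied at its EC90 after an EC20 pre-addition; B-score computed on integrated fluorescence ratio after choline addition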
# PHOSPHO1 inh = PubChem AID 1565; recombinant PHOSPHO1, absorbance phosphatase assay; 1.1% of 290,000 active; inhibition, % at 13.3 µM; in the data active = inhibition above about 60%
# TMEM16A inh = TMEM16A chloride channel inhibitors, primary screen, cell-based, HTS; HEK293 TMEM16A/YFP iodide influx fluorescence, ionomycin; 1.2% of 310,000 active; Anoctamin-1 (Mus musculus), Q8BHY3; normalized B-score (activity score, 25-100; higher = stronger inhibition) at 10 µM;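 active = ratio plate-corrected score three or more library SD toward inhibition, starting fluorescence score within five deviations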;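 note: score derived from kinetic fluorescence span divided by baseline fluorescence per well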
# CHT PAM = CHT positive allosteric modulators, primary screen, cell-based, membrane potential dye, choline EC20 | High affinity choline transporter 1 (Homo sapiens), Q9GZV3 | CHT-expressing cells; active compounds read high; LV-AA mutant CHT in HEK293 cells | 0.49% of 310,000 active | B-score at 10 µM;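 active = initial fluorescence not abnormally high and integrated response B-score, plate-corrected, over 3 SD above library mean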
# HDAC3 inh = HDAC3 deacetylase inhibitors, primary screen, biochemical, fluorescence, cell-free homogeneous | 0.15% of 320,000 active | inhibition, % at 8.3 µM | Histone deacetylase 3 (Homo sapiens), O15379 | recombinant HDAC3, fluorogenic peptide/trypsin coupled; in the data active = inhibition above about 26%, passing the limit was not always enough
# CHT activ conf = CHT activators, confirmation, cell-based, membrane potential dye, duplicate; shares compounds with CHT PAM; CHT-expressing cells, membrane potential dye fluorescence (FDSS); % of choline EC20–EC90 response window; HEK293 expressing CHT LV-AA mutant; choline added at its EC20; activation, % at 10 µM; 91% of 2,500 active;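 active = primary screen active, with duplicate mean activation above negative control mean plus 3 SD, cut at about 11% in these data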
# HEK293 MP dye = membrane potential response in parental HEK293 cells, counter-screen for CHT activator project, cell-based, membrane potential dye. shares compounds with CHT PAM. membrane potential dye fluorescence (FDSS); measured after EC20 choline addition. ratio readout change at 10 µM, hits read low. 62% of 2,500 active;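 active = duplicate-averaged ratio beyond 3 SD from buffer wells, up or down, though filed actives are nearly all decreases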
# Numbers stand for hits; . = inactive; / = not tested or not shown.
SMILES,TMEM16A act,CHT inh,PHOSPHO1 inh,TMEM16A inh,CHT PAM,HDAC3 inh,CHT activ conf,HEK293 MP dye
COc1cc(OC)c2c(-c3cccc(-c4ccc(O)cc4)c3)cc(=O)oc2c1,.,/,/,/,/,/,/,/
Cc1cccn2c(=O)c(/C=C(\C#N)C(=O)NC3CCS(=O)(=O)C3)c(Oc3ccccc3Cl)nc12 (centres undefined),.,.,.,.,.,.,.,-47.2
CN(Cc1cccc(F)c1)C(=O)C(c1ccccc1)c1ccccc1,.,.,.,.,6.46,.,.,.
CCOc1ccc(-c2cnc3n2CCC3)cc1,.,.,.,.,.,.,50,-39
COc1ccc(N2CCN(S(=O)(=O)CCNC(=O)c3ccco3)CC2)cc1,.,.,/,.,.,.,/,/
Cc1cc(NC(=O)CCCN2C(=O)/C(=C/c3ccccc3Cl)SC2=S)no1,.,.,.,.,.,.,/,/
Cc1cc2c(cc1C)[n+](C)cn2CC(O)COCc1ccccc1 (centres undefined),.,.,.,.,.,.,48.4,-35.4
O=P(c1ccccc1)(c1ccccc1)C(c1ccccn1)P(=O)(c1ccccc1)c1ccccc1,.,.,.,.,8.5,.,34,.
COc1cc(CN2CCC(CO)(CCOc3ccccc3)CC2)cc(OC)c1OC,.,.,.,.,.,.,/,/
CCCCNC(=S)NC(=O)c1ccc(Cl)cc1Cl,.,.,.,.,.,.,/,/
Cc1cc(NC(=O)CSc2ccc3nnc(-c4ccccn4)n3n2)no1,.,.,.,.,8.08,.,46.8,-43.3
O=C(c1cccc(S(=O)(=O)Nc2ccccc2Cl)c1)N1CCCCCC1,.,.,/,.,.,.,/,/
COC(=O)N1CCN(CCc2ccccc2)CC1,.,.,.,.,.,.,/,/
CC(C)(CN1CCN(Cc2ccccc2)CC1)NS(=O)(=O)c1ccc(Cl)cc1,.,.,.,.,9,.,21,.
Cc1ccc(S(=O)(=O)N2CCN(C(=O)CN3CCOCC3)C2c2ccccc2)cc1 (centres undefined),.,.,.,.,8.05,.,.,.
CCOC(=O)Nc1nc(-c2ccccc2)c(C(=O)c2ccc(Cl)cc2)s1,.,.,.,.,.,.,35,.
CCOC(=O)c1ccccc1NC(=O)COc1coc(CN2CCc3ccccc32)cc1=O,.,.,/,.,.,.,26,.
Clc1ccc(-c2c[n+](Cc3ccc(Cl)cc3Cl)c3n2CCCCC3)cc1,.,.,.,.,28,.,66.5,.
COc1ccc(CNc2ccc3c(c2)nc(C)n3C)cc1OC,.,.,/,.,6.62,.,26.2,-47.6
Cc1ccc(C#CC[N+]2(CC#Cc3ccc(C)cc3)CCCCC2)cc1,.,.,.,.,8.7,.,18,.
COC(=O)c1ccccc1NC(=O)CSc1nc(NC(=O)c2ccccc2)c2c(C)c(C)oc2n1,.,.,.,.,8.42,.,.,.
O=P(c1ccccc1)(c1ccccc1)C(O)c1ccccn1 (centres undefined),.,.,.,.,.,.,/,/
CCn1cc(C(=O)O)c(=O)c2cc(F)c(N3CCNCC3)cc21,.,.,.,.,14.4,/,39.4,-42.1
CN(C)/C=C1\C(=O)ON=C1c1ccccc1,.,.,.,.,.,.,/,/
O=C1CC(c2ccc(OCCCCCOc3ccc(C4CC(=O)NC4=O)cc3)cc2)C(=O)N1 (centres undefined),.,.,.,.,.,.,/,/
SMILES,TMEM16A act,CHT inh,PHOSPHO1 inh,TMEM16A inh,CHT PAM,HDAC3 inh,CHT activ conf,HEK293 MP dye
CCCCCCn1cc(C(=O)O)c(=O)c2cc(F)c(N3CCN(C)CC3)cc21,.,.,.,.,6.86,.,58.6,-76.3
COc1cc(-c2ccc3c(=O)c4ccccc4n(C)c3c2)cc(OC)c1OC,.,.,.,.,.,.,/,/
c1ccc(N2CCN(c3nc(NCc4ccco4)c4ccccc4n3)CC2)cc1,.,.,.,.,.,.,/,/
COC(=O)c1ccc(-c2nc(O)c3cnccn23)cc1,.,.,.,.,.,.,23.1,-37.2
COc1cccc(CNS(=O)(=O)c2cc3c4c(c2)CCN4C(=O)CC3)c1,.,.,/,.,.,.,/,/
O=C(NCc1nc2ccccc2[nH]1)c1ccccc1F,.,.,.,.,.,.,/,/
COc1ccc(-c2nc3cccc(C)n3c2NCc2ccco2)cc1OC,.,.,.,.,7.6,.,36,-42
CCOc1ccc(-c2nnc3ccc(SCC(=O)Nc4cc(C)on4)nn23)cc1,.,.,.,.,.,.,/,/
COc1ccc(-c2cc(Cl)cc3c(=O)c4ccccc4n(C)c23)cc1F,.,.,.,.,7.31,.,25.9,.
N=C1C(c2ccc(Br)cc2)=C(O)C2CCc3ccccc3N12 (centres undefined),.,.,.,.,13,.,55,-67
COc1cc(OC)cc(C(=O)NCCN2C(=O)S/C(=C\c3cccs3)C2=O)c1,.,.,.,.,.,.,/,/
CN1CC(=O)Nc2ccc([N+](=O)[O-])cc2C1=O,.,.,.,.,.,.,/,/
O=C(O)c1cccc2c1Cc1cc([N+](=O)[O-])ccc1-2,.,/,/,/,/,/,/,/
O=S(=O)(c1ccccc1)N1N=C(c2ccccc2)CC1c1ccco1 (centres undefined),/,.,.,.,.,.,/,/
CCCc1[nH]n(-c2ccc([N+](=O)[O-])cc2)c(=O)c1C=NCCCn1ccnc1,.,.,.,.,.,.,37.2,-48.3
CN(C)CCNC(=O)C1CC(=O)N(c2ccc(F)c(Cl)c2)C1 (centres undefined),.,.,.,.,.,.,/,/
Cc1cccc(NC(=O)CSCC(=O)Nc2cccc3ncccc23)c1,.,.,/,.,.,.,/,/
CC1(C)CC2CC(C)(CN2/C=N/c2sc3c(c2C#N)CC(C)(C)NC3(C)C)C1 (centres undefined),.,.,.,.,8.05,.,35.4,.
CC(Nc1nc(N2CCNCC2)nc2ccccc12)c1ccccc1 (centres undefined),.,.,.,.,7.12,.,44.1,-51.6
CC(C)CC(COCc1ccc([N+](=O)[O-])cc1)N1CCN(C(=O)c2ccc(C(F)(F)F)cc2)CCC1=O (centres undefined),.,.,.,.,.,.,29,.
CCCCn1c(=N)n(CC(O)COc2ccccc2)c2ccccc21 (centres undefined),.,.,.,.,.,.,35.5,.
